PubChem BioAssay AID1730 (National Center for Advancing Translational Sciences (NCATS), 2009)
Results filed as inconclusive are left out. A number with no mark means an inactive call. The source made the active and inactive calls. Calls follow the shape of the dose curve; as a rule, active = well fitted inhibition curve with a large enough effect; inconclusive = small, poorly fitted or top-dose-only effect; inactive = no such curve, though single readings can be large or run the other way.

experiment: Counterscreen Assay for Inhibitors of the ERK Signaling Pathway using a Homogeneous Screening Assay; details: AlphaScreen bead counterscreen in cell lysate, 5 h; series mostly up to 45.6 µM; activity change, negative = inhibition: at the top concentration
Excerpt: qHTS Assay for Inhibitors of the ERK Signaling Pathway using a Homogeneous Screening Assay
NIH Chemical Genomics Center [NCGC]
NIH Molecular Libraries Screening Centers Network [MLSCN]
Assay Submitter (PI): Dr. Wei Zheng, NCGC/NIH
The Ras/extracellular-signal-regulated kinase (ERK) mitogen activated protein (MAP) kinase signaling pathway (ERK1/2 cascade) plays is a key role in transmitting signals from the cell surface to the nucleus (Nishida and Gotoh 1993; Chang and Karin, 2001). The cascade is initiated by the small G-protein Ras, which recruits Raf […], where activation occurs. Alternatively, this pathway can be activated by elevating intracellular cAMP.
Activation of the ERK pathway is essential in increased cell division and cell survival. Sustained and constitutive activation of the ERK pathway, however, has been linked to uncontrolled cell proliferation, increased cell survival, and tumor progression. Thus, the ERK has been as an attractive target for cancer chemotherapy in the past few years (Sebolt-Leopold and Herrera, 2004). Given its physiological and pathological importance, assessment of ERK phosphorylation has been broadly performed in both basic research and drug discovery. Most assays for the measurement of ERK phosphorylation use the antibody-based detection methods, such as western blot and ELISA. These assays require multiple reagent additions with cell wash steps and are not suitable for high-throughput screening.
The current cell-based ERK phosphorylation assay was performed using AlphaScreen platform. AlphaScreen is a two bead-based proximity-dependent chemical energy transfer luminescent assay platform. The assay reagents (ERK SureFire(TM) kit) were supplied from TGR BioSciences (Australia). In the presence of specific antibodies, phosphorylated ERK will bring "donor" and "acceptor" beads to a proximity range (<200 nm), and subsequently lead a chemical luminescent reaction upon exciting donor beads with 680 nm laser. To exclude the assay-related false positives, we used a biotinylated rabbit IgG to perform a counter-screen. The biotinylated antibody mimics the phosphorylated ERK1/2 for bringing streptavidin coated beads and protein-A coated beads to a proximity range for the AlphaScreen detection.
NCGC Assay Protocol Summary:
Biotinylated rabbit IgG was used to perform a counter-screen in the context of an AlphaScreen assay kit provided by PerkinElmer. Data were normalized to the controls for basal activity (DMSO only) and 100% activation (25 nM IgG). AC50 values were determined from concentration-response data modeled with the standard Hill equation.
(1) Seed 4 ul/well of resuspended frozen HEK293 cells containing 2000 cells in white 1536-well plates for overnight with 1% FBS at 37C under a humidified atmosphere containing 5% CO2 and 95% air.
(2) Add 23 nL compounds in DMSO solution. The final titration was 0.6 nM to 46 uM.
(3) Incubate at 37C for 30 min.
(4) Dispense 0.5uL vasopressin (25 nM in final)
(5) Incubate at 37C for 5 min.
(6) Dispense 0.5uL of 1:2 diluted 5x lysis buffer.
(7) Incubate at 37C for 10 min.
(8) Dispense 1.5uL of mixture of activation buffer and reaction buffer with AlphaScreen beads (streptavidin donor beads and protein-A acceptor beads, 10 ng/well for each).
(9) Incubate at room temperature for 5 hr.
(10) Detect the assay plate in an EnVision plate reader (PerkinElmer) using the AlphaScreen detection mode.
Keywords: ERK, MEK, type-1 vasopressin receptors, homogenous, cell-based kinase assay, MLSMR, MLSCN, NIH Roadmap, qHTS and NCGC

SMILES | Potency | activity change, negative = inhibition
CN(C)CCCn1cc(C2=C(c3c[nH]c4ccccc34)C(=O)NC2=O)c2ccccc21 | 35.5 µM (active) | –
Cn1c(=O)cc(Nc2ccccc2)c2c(=O)n(-c3ccccc3)c(=O)n(-c3ccccc3)c21 | – | -33.4%
CN(C)c1cc2c(Nc3ccc4c(cnn4Cc4ccccc4)c3)ncnc2cn1 | – | -6.45%
COc1ccc(C(=O)c2ccc(Cl)c([N+](=O)[O-])c2)cc1 | – | -22.8%
Cc1sc2ncnc(Sc3nnnn3-c3ccc(Cl)cc3)c2c1C | – | -12.9%
CCCCC[C@H](O)C=C[C@H]1[C@H](O)CC(=O)[C@H]1CCCCCCC(=O)O | – | -32.4% [at 57.5 µM]
c1ccc(Nc2ncnc3sc4c(c23)CCC4)cc1 | – | -12.1%
C=C[C@@]1(C)CC(=O)[C@@]2(O)[C@@]3(C)[C@@H](O)CCC(C)(C)[C@@H]3[C@H](OC(=O)CCN(C)C)[C@H](OC(C)=O)[C@@]2(C)O1 | – | -32.2% [at 57.5 µM]
C/C(=N\Nc1nnc(-c2ccccc2)c(-c2ccccc2)n1)c1cccc([N+](=O)[O-])c1 | – | -10%
CCOC(=O)Cc1csc(NC(=O)CSc2ncnc3c2cnn3-c2ccc(OC)cc2)n1 | – | -15.9% [at 57.5 µM]
COc1cc2ncnc(NCc3cccc(Cl)c3)c2cc1OC | – | -22.8%
Fc1cccc(Nc2ncnc3sc4c(c23)CCC4)c1 | – | -7.2%
Cc1ccc(NNc2c(C)nc3ccccc3nc2=O)cc1 | – | -9.99%
COc1cc(C(=O)Nc2nc(-c3cccs3)cs2)cc(OC)c1OC | – | -25.6% [at 57.5 µM]
c1ccc(-c2csc(-c3nc4ccccc4[nH]3)n2)cc1 | – | -18.4% [at 57.5 µM]
c1ccc(Oc2nc(NCc3ccco3)nc(NCc3ccco3)n2)cc1 | – | -16.5% [at 57.5 µM]
C=C[C@]1(C)CC(=O)[C@@]2(O)[C@@]3(C)C(O)CCC(C)(C)C3C(O)C(OC(C)=O)[C@@]2(C)O1 (stereo not given in full) | – | -10.3%
c1ccc(Nc2ncnc3ccc(-c4cccnc4)cc23)cc1 | – | -11.4%
C=CS(=O)(=O)c1ccc(Oc2ccc(S(=O)(=O)C=C)cc2)cc1 | – | -15.2% [at 57.5 µM]
Cc1nc2ccccc2nc(=O)c1NNc1ccccc1 | – | -26.2%
COc1ccc(-c2ccc(SCC(=O)N3CCCC3)nn2)cc1OC | – | -11.4% [at 57.5 µM]
CCOC(=O)c1ccc(NC(=O)c2ccc(C)c(S(=O)(=O)N3CCOCC3)c2)cc1 | – | -20.2% [at 57.5 µM]
C=C[C@@]1(C)CC(=O)[C@@]2(O)[C@@]3(C)[C@@H](O)CCC(C)(C)[C@@H]3[C@H](O)[C@H](OC(C)=O)[C@@]2(C)O1 | – | -8.35%
COc1ccc(C(=O)OC(COc2ccccc2)Cn2ccnc2)cc1 (stereo not given) | – | -26.4%
Cc1cc2nc3ccc(=[N+](C)C)cc-3sc2cc1N | – | -11.8%
